Where “and” joins values, the source holds several entries; their conditions need not be identical. Identical values can stand only once. In all, about 5,500 compounds went through this assay and about 2,000 (36%) were called active. Inconclusive results (about 18%) are left out. Rule as the data show it: active = normalized growth mostly below about 0.91 (no sharp cut-off); inconclusive = no clear call, values can overlap the other calls; inactive = mostly above about 0.92. The list shows a part of the results.
Test: chemical genetic growth profiling, strain panel (AID 1159580);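 also: tested at 20 µM; growth read once vehicle control cultures reached saturation at 30 °C; 1 = growth at the plate median or of vehicle wells; lower values mean less growth of the strain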
Conditions: S. cerevisiae deletion strains, growth OD

Measured: normalized growth

O=C(O)C1=CCCNC1
inactive: locus YAL021C, strain ccr4, stronger effect = lower value 1.02 | locus YAL026C, strain drs2, stronger effect = lower value 0.991 | locus YAL030W, strain snc1, stronger effect = lower value 0.999 | locus YBL061C, strain skt5, stronger effect = lower value 0.993 | locus YBR009C, strain hhf1, stronger effect = lower value 1.04 | locus YBR021W, strain FUR4, stronger effect = lower value 1.02 | locus YBR023C, strain chs3, stronger effect = lower value 1.01 | locus YBR171W, strain sec66, stronger effect = lower value 0.985 | locus YBR229C, strain ROT2, stronger effect = lower value 1 | locus YBR231C, strain swc5, stronger effect = lower value 0.981 | locus YBR279W, strain paf1, stronger effect = lower value 0.988 | locus YCL011C, strain gbp2, stronger effect = lower value 1.01 | locus YCL016C, strain dcc1, stronger effect = lower value 1.02 | locus YCL029C, strain bik1, stronger effect = lower value 0.974 | locus YCL061C, strain MRC1 (second series), stronger effect = lower value 1.01 | locus YCL069W, strain vba3, stronger effect = lower value 1 | locus YCR088W, strain abp1, stronger effect = lower value 0.989 | locus YDL005C, strain med2, stronger effect = lower value 0.978 | locus YDL035C, strain GPR1, stronger effect = lower value 0.99 | locus YDL040C, strain nat1, stronger effect = lower value 0.989 | locus YDL074C, strain BRE1, stronger effect = lower value 0.984 | locus YDL101C, strain DUN1, stronger effect = lower value 1.01 | locus YDL185W, strain tfp1, stronger effect = lower value 0.968 | locus YDL192W, strain arf1, stronger effect = lower value 0.973 | locus YDR001C, strain nth1, stronger effect = lower value 0.99 | locus YDR069C, strain doa4, stronger effect = lower value 0.999 | locus YDR101C, strain arx1, stronger effect = lower value 0.979 | locus YDR137W, strain rgp1, stronger effect = lower value 1.01 | locus YDR159W, strain sac3, stronger effect = lower value 0.96 | locus YDR162C, strain NBP2, stronger effect = lower value 1.04 | locus YDR195W, strain ref2 0.959 | locus YDR297W, strain sur2, stronger effect = lower value 1 | locus YDR318W, strain mcm21, stronger effect = lower value 0.995 | locus YDR334W, strain swr1, stronger effect = lower value 0.979 | locus YDR335W, strain msn5, stronger effect = lower value 0.995 | locus YDR363W, strain ESC2, stronger effect = lower value 1.01 | locus YDR388W, stronger effect = lower value 0.989 | locus YDR392W, strain spt3, stronger effect = lower value 0.941 | locus YDR502C, strain sam2, stronger effect = lower value 0.987 | locus YEL003W, strain gim4, stronger effect = lower value 0.989 | locus YEL037C, strain rad23, stronger effect = lower value 0.989 | locus YEL061C, strain CIN8 (second series), stronger effect = lower value 0.987 | locus YEL061C, strain CIN8, stronger effect = lower value 0.998 | locus YER002W, strain NOP16, stronger effect = lower value 0.91 | locus YER015W, strain faa2, stronger effect = lower value 0.984 | locus YER016W, strain bim1, stronger effect = lower value 0.995 | locus YER110C, stronger effect = lower value 0.965 | locus YER111C, strain swi4, stronger effect = lower value 0.981 | locus YER155C, strain BEM2 (second series), stronger effect = lower value 0.959 | locus YER155C, strain BEM2, stronger effect = lower value 0.985 | locus YER167W, strain BCK2, stronger effect = lower value 0.991 | locus YFR010W, strain ubp6, stronger effect = lower value 0.973 | locus YGL078C, strain dbp3, stronger effect = lower value 1.01 | locus YGL086W, strain mad1, stronger effect = lower value 0.98 | locus YGL167C, strain pmr1, stronger effect = lower value 0.99 | locus YGL173C, strain kem1, stronger effect = lower value 0.99 | locus YGL227W, strain vid30, stronger effect = lower value 0.989 | locus YGL240W, strain doc1, stronger effect = lower value 0.986 | locus YGL248W, strain PDE1, stronger effect = lower value 1.02 | locus YGL253W, strain hxk2, stronger effect = lower value 0.981 | locus YGR135W, strain pre9, stronger effect = lower value 0.997 | locus YGR229C, strain SMI1, stronger effect = lower value 1.02 | locus YGR252W, strain gcn5, stronger effect = lower value 1.15 | locus YHR013C, strain ard1, stronger effect = lower value 0.979 | locus YHR027C, strain rpn1, stronger effect = lower value 0.993 | locus YHR030C, strain SLT2, stronger effect = lower value 0.985 and 1.04 | locus YHR079C, strain IRE1 (second series), stronger effect = lower value 0.974 | locus YHR079C, strain IRE1, stronger effect = lower value 1.04 | locus YHR094C, strain hxt1, stronger effect = lower value 0.981 | locus YHR129C, strain ARP1, stronger effect = lower value 0.992 | locus YHR142W, strain chs7, stronger effect = lower value 1.02 | locus YHR200W, strain rpn10, stronger effect = lower value 0.984 | locus YIL066C, strain RNR3, stronger effect = lower value 1.01 | locus YIL073C, strain SPO22, stronger effect = lower value 0.943 | locus YIL125W, strain kgd1, stronger effect = lower value 0.987 | locus YIR030C, strain dcg1, stronger effect = lower value 0.987 | locus YJL092W, strain hpr5, stronger effect = lower value 0.991 | locus YJL095W, strain BCK1 (second series), stronger effect = lower value 1 | locus YJL095W, strain BCK1, stronger effect = lower value 1.05 | locus YJL115W, strain asf1, stronger effect = lower value 0.985 | locus YJL129C, strain trk1, stronger effect = lower value 0.99 | locus YJL134W, strain LCB3, stronger effect = lower value 0.991 | locus YJL154C, strain vps35, stronger effect = lower value 0.98 | locus YJL164C, strain tpk1, stronger effect = lower value 1.02 | locus YJL166W, strain qcr8, stronger effect = lower value 1.01 | locus YJL168C, strain set2, stronger effect = lower value 0.993 | locus YJL187C, strain SWE1 (second series), stronger effect = lower value 1.02 | locus YJR043C, strain POL32, stronger effect = lower value 1.01 | locus YJR066W, strain TOR1, stronger effect = lower value 0.997 | locus YJR075W, strain HOC1, stronger effect = lower value 1.01 and 1 | locus YKL009W, strain mrt4, stronger effect = lower value 0.961 | locus YKL068W, stronger effect = lower value 1 | locus YKL085W, strain MDH1 (second series), stronger effect = lower value 0.973 | locus YKL085W, strain MDH1, stronger effect = lower value 0.973 | locus YKL160W, strain elf1, stronger effect = lower value 1 | locus YKL190W, strain CNB1, stronger effect = lower value 0.997 | locus YKR001C, strain vps1, stronger effect = lower value 0.999 | locus YKR026C, strain gcn3, stronger effect = lower value 0.981 | locus YKR091W, strain srl3, stronger effect = lower value 0.995 | locus YLL001W, strain dnm1, stronger effect = lower value 0.993 | locus YLL026W, stronger effect = lower value 0.994 | locus YLL041C, strain sdh2, stronger effect = lower value 0.987 | locus YLR027C, strain aat2, stronger effect = lower value 0.969 | locus YLR039C, strain RIC1, stronger effect = lower value 0.963 | locus YLR058C, strain SHM2, stronger effect = lower value 1.01 | locus YLR102C, strain apc9, stronger effect = lower value 0.97 | locus YLR113W, strain HOG1, stronger effect = lower value 1.02 | locus YLR221C, strain rsa3, stronger effect = lower value 0.96 | locus YLR258W, strain gsy2, stronger effect = lower value 1.02 | locus YLR262C, strain YPT6 (second series), stronger effect = lower value 1.01 | locus YLR262C, strain YPT6, stronger effect = lower value 0.999 | locus YLR268W, strain sec22, stronger effect = lower value 0.975 | locus YLR320W, strain mms22, stronger effect = lower value 0.963 | locus YLR330W, strain CHS5, stronger effect = lower value 0.984 | locus YLR342W, strain FKS1 (second series), stronger effect = lower value 0.987 | locus YLR342W, strain FKS1, stronger effect = lower value 0.983 | locus YLR357W, strain rsc2, stronger effect = lower value 0.969 | locus YLR370C, strain arc18, stronger effect = lower value 0.998 | locus YLR371W, strain rom2, stronger effect = lower value 0.977 | locus YLR384C, strain iki3, stronger effect = lower value 0.973 | locus YLR418C, strain cdc73, stronger effect = lower value 1.04 | locus YML016C, strain PPZ1, stronger effect = lower value 0.995 | locus YML032C, strain rad52, stronger effect = lower value 0.989 | locus YML120C, strain ndi1, stronger effect = lower value 1.01 | locus YML124C, strain tub3, stronger effect = lower value 1.01 | locus YMR058W, strain fet3, stronger effect = lower value 0.992 | locus YMR078C, strain ctf18, stronger effect = lower value 0.974 | locus YMR125W, strain sto1, stronger effect = lower value 1.01 | locus YMR129W, stronger effect = lower value 0.992 | locus YMR205C, strain PFK2, stronger effect = lower value 1.01 | locus YMR223W, strain ubp8, stronger effect = lower value 1 | locus YMR231W, strain pep5, stronger effect = lower value 0.985 | locus YMR263W, strain SAP30, stronger effect = lower value 1 and 1.01 | locus YMR307W, strain GAS1, stronger effect = lower value 1.12 | locus YNL067W, strain RPL9B, stronger effect = lower value 1.03 | locus YNL071W, strain lat1, stronger effect = lower value 1 | locus YNL153C, strain GIM3, stronger effect = lower value 1.04 and 1.02 | locus YNL175C, strain NOP13, stronger effect = lower value 1 | locus YNL183C, strain NPR1, stronger effect = lower value 1.01 | locus YNL197C, strain WHI3, stronger effect = lower value 0.915 | locus YNL209W, strain ssb2, stronger effect = lower value 1.01 | locus YNL224C, strain SQS1, stronger effect = lower value 1 | locus YNL233W, strain BNI4, stronger effect = lower value 1.02 | locus YNL248C, strain rpa49, stronger effect = lower value 0.965 | locus YNL250W, strain rad50, stronger effect = lower value 0.978 | locus YNL271C, strain bni1, stronger effect = lower value 0.994 | locus YNL298W, strain CLA4, stronger effect = lower value 0.987 | locus YNL307C, strain MCK1, stronger effect = lower value 0.992 | locus YNL322C, strain KRE1 (second series), stronger effect = lower value 1 | locus YNL322C, strain KRE1, stronger effect = lower value 1.01 | locus YNR049C, strain mso1, stronger effect = lower value 0.976 | locus YNR052C, strain pop2, stronger effect = lower value 1.01 | locus YOL006C, strain TOP1, stronger effect = lower value 0.976 | locus YOL012C, strain htz1 1.03 | locus YOL147C, strain pex11, stronger effect = lower value 0.984 | locus YOR001W, strain rrp6, stronger effect = lower value 0.943 | locus YOR061W, strain CKA2, stronger effect = lower value 0.992 | locus YOR069W, strain VPS5, stronger effect = lower value 0.989 | locus YOR070C, strain gyp1, stronger effect = lower value 0.982 | locus YOR080W, strain dia2, stronger effect = lower value 0.987 | locus YOR083W, strain WHI5 (second series), stronger effect = lower value 1.03 | locus YOR083W, strain WHI5, stronger effect = lower value 1.01 | locus YOR106W, strain vam3, stronger effect = lower value 1.01 | locus YOR136W, strain idh2, stronger effect = lower value 0.984 | locus YOR144C, strain elg1, stronger effect = lower value 0.988 | locus YOR184W, strain ser1, stronger effect = lower value 0.97 | locus YOR231W, strain MKK1, stronger effect = lower value 1.05 | locus YOR265W, strain rbl2, stronger effect = lower value 0.992 | locus YOR270C, strain vph1, stronger effect = lower value 0.976 | locus YOR290C, strain snf2, stronger effect = lower value 0.985 | locus YOR316C, strain cot1, stronger effect = lower value 0.98 | locus YPL051W, strain arl3, stronger effect = lower value 0.981 | locus YPL055C, strain LGE1, stronger effect = lower value 1.01 | locus YPL078C, strain atp4, stronger effect = lower value 1.01 | locus YPL106C, strain sse1, stronger effect = lower value 1.01 | locus YPL240C, strain hsp82, stronger effect = lower value 0.992 | locus YPL256C, strain CLN2, stronger effect = lower value 1.03 | locus YPR119W, strain clb2, stronger effect = lower value 0.973 | locus YPR141C, strain kar3, stronger effect = lower value 0.983 | locus YPR163C, strain tif3, stronger effect = lower value 0.983 | locus YPR167C, strain met16, stronger effect = lower value 0.958 | strain wtn01, stronger effect = lower value 0.985

From PubChem BioAssay AID1159580 (chemical genetic matrix, 2015)
